# Data as given in the OligoGym collection.
# Columns and labels:
# Test in all cases: pooled miR-30 sensor sort-seq; sequence = guide strand
# Conditions in all cases: shRNA
# C14orf181 = molecular target: C14orf181
# C15orf54 = molecular target: C15orf54
# C15orf42 = molecular target: C15orf42
# C15orf39 = molecular target: C15orf39
# C14orf149 = molecular target: C14orf149
# C17orf71 = molecular target: C17orf71
# C1QL1 = molecular target: C1QL1
# C1orf61 = molecular target: C1orf61
# C2orf82 = molecular target: C2orf82
# C3orf33 = molecular target: C3orf33
# C3orf64 = molecular target: C3orf64
# C3orf22 = molecular target: C3orf22
# C5orf56 = molecular target: C5orf56
# C5AR1 = molecular target: C5AR1
# C5orf51 = molecular target: C5orf51
# C6orf105 = molecular target: C6orf105
# C6orf58 = molecular target: C6orf58
# C9orf93 = molecular target: C9orf93
# C9orf37 = molecular target: C9orf37
# C9orf72 = molecular target: C9orf72
# Also: reference of the scale not given here.
sequence,measurement,setting,value
AAAGTCTTCGGAGTGAAGGAGG,sensor-assay potency score (higher = more potent),C14orf181,-0.89
TTCAAGATCAAACTAGGCCATG,sensor-assay potency score (higher = more potent),C15orf54,-1.17
TATACTATCCACAACATCTGAG,sensor-assay potency score (higher = more potent),C15orf42,0.285
TTTAGCTTGGAGGTGGTGGTGG,sensor-assay potency score (higher = more potent),C14orf181,0.0381
TAGGTTTAGAACTTCTTAGTGT,sensor-assay potency score (higher = more potent),C15orf42,0.687
TTCAATTTGTCGAAGATTCTGT,sensor-assay potency score (higher = more potent),C15orf42,0.525
TACAACATGATTTCTCCTGTGG,sensor-assay potency score (higher = more potent),C15orf42,0.642
TAGAGAGAGAGGTCATCCCGGG,sensor-assay potency score (higher = more potent),C15orf39,-0.132
TTCAACATCTTTAAGGAACGGC,sensor-assay potency score (higher = more potent),C15orf42,0.686
TTCATCTTCTGTCTCACTGGAG,sensor-assay potency score (higher = more potent),C15orf42,0.162
TGGTGCTTCTGTGTCTATCTTT,sensor-assay potency score (higher = more potent),C15orf39,-0.327
AAAGTGAAAGTCTTCGGAGTGA,sensor-assay potency score (higher = more potent),C14orf181,0.018
TTTAGGAACATTTTAACGGTTG,sensor-assay potency score (higher = more potent),C15orf42,-0.0807
TACACAGTCGCGCCACTGCAGG,sensor-assay potency score (higher = more potent),C15orf39,-1.54
TAGCTTGGAGGTGGTGGTGGGG,sensor-assay potency score (higher = more potent),C14orf181,-0.69
ATAAGGAAAACTCAGTGTCTGG,sensor-assay potency score (higher = more potent),C15orf39,-1.35
TTGTCAATGACAGGCATTGGTG,sensor-assay potency score (higher = more potent),C15orf39,-1.34
TATAAGCATCTTTTCCATCTGT,sensor-assay potency score (higher = more potent),C14orf149,0.316
TAATTTAGAGAAAACAGTCCTT,sensor-assay potency score (higher = more potent),C14orf149,0.523
TATTTTAGCTTGGAGGTGGTGG,sensor-assay potency score (higher = more potent),C14orf181,-0.309
TTAGTGATCTCTTTGAAGGGGA,sensor-assay potency score (higher = more potent),C15orf42,0.326
TACCGGTAGAGTACAAGGGTGG,sensor-assay potency score (higher = more potent),C15orf39,-0.811
ATAGAGAGAGAGGTCATCCCGG,sensor-assay potency score (higher = more potent),C15orf39,-0.641
TTTACTCTTACTAACTTCTGAA,sensor-assay potency score (higher = more potent),C15orf42,0.249
TAAAATCACCACATTTCGCTTC,sensor-assay potency score (higher = more potent),C14orf149,0.352
TTCTTGATGAGCTATAGTGGAT,sensor-assay potency score (higher = more potent),C15orf42,-1.03
TGCACTGCCGCTTCCGACCGGG,sensor-assay potency score (higher = more potent),C14orf181,-0.747
TTGTGTCTAAGTCTCCTTCATC,sensor-assay potency score (higher = more potent),C17orf71,-0.792
TTTGTTGCTGTTGCCGCCGTGT,sensor-assay potency score (higher = more potent),C1QL1,-0.647
TATAGCCATATAGATCTTGGTT,sensor-assay potency score (higher = more potent),C1orf61,-1.16
TTTCTCAGCGCGACGACCACGA,sensor-assay potency score (higher = more potent),C2orf82,0.0474
TTTAGCTCTTTTTGTAACCATG,sensor-assay potency score (higher = more potent),C3orf33,-1.58
TTAGCATCTTCTATAGGTCTGA,sensor-assay potency score (higher = more potent),C3orf64,0.396
AACATCGTCTGTGAGCACCGCA,sensor-assay potency score (higher = more potent),C2orf82,0.28
TGGTCCAGCCGCTCCTGCGCGG,sensor-assay potency score (higher = more potent),C2orf82,-1.68
AAAGGTTGCACAGTGGAGGTGG,sensor-assay potency score (higher = more potent),C3orf22,1.05
TCCTGTGGAACATCGTCTGTGA,sensor-assay potency score (higher = more potent),C2orf82,-0.191
TGTACGGAAACTTCTTGGCAAA,sensor-assay potency score (higher = more potent),C3orf22,-1.61
TTTCCTACCACAAACAGTGTTA,sensor-assay potency score (higher = more potent),C3orf64,-0.00284
TTGCACAGTGGAGGTGGTGATG,sensor-assay potency score (higher = more potent),C3orf22,-1.21
TTGTTCATGTTGTCTTTCCATA,sensor-assay potency score (higher = more potent),C3orf33,-1.3
CTGTGGAACATCGTCTGTGAGC,sensor-assay potency score (higher = more potent),C2orf82,-2.1
TACTCCAGCCAACTTAACCAGC,sensor-assay potency score (higher = more potent),C3orf33,-1.6
TTTGATGTCAGTCGAATGCTTC,sensor-assay potency score (higher = more potent),C3orf33,-0.51
ACGAGCGCCAGCACCACGCAGG,sensor-assay potency score (higher = more potent),C2orf82,-1.89
TTTTTCATAATAACTTTCTTTT,sensor-assay potency score (higher = more potent),C3orf33,-0.968
ATCGTCTGTGAGCACCGCAGGG,sensor-assay potency score (higher = more potent),C2orf82,-1.34
TGGAACATCGTCTGTGAGCACC,sensor-assay potency score (higher = more potent),C2orf82,-1.29
TAAACAAGTTGGAACACTCTGG,sensor-assay potency score (higher = more potent),C3orf64,0.509
TATATGGACAAAGAGAGTCTTT,sensor-assay potency score (higher = more potent),C3orf64,-0.594
TTCGAGTCGTTTGTGACCTCCC,sensor-assay potency score (higher = more potent),C3orf22,0.262
AACCTGTACGGAAACTTCTTGG,sensor-assay potency score (higher = more potent),C3orf22,-1.12
TTCTTTTTCAGAGTCTTCCTTC,sensor-assay potency score (higher = more potent),C3orf33,0.254
TTAATCACAAATGCTCTCCATG,sensor-assay potency score (higher = more potent),C3orf64,-0.629
TCCTCCACTTCTTACTCTGGTG,sensor-assay potency score (higher = more potent),C3orf22,-1.52
TCAAGCTGAAATCTGATCCTGT,sensor-assay potency score (higher = more potent),C3orf33,0.793
CTCCTGTGGAACATCGTCTGTG,sensor-assay potency score (higher = more potent),C2orf82,-1.6
TCCACTTCTTACTCTGGTGAGA,sensor-assay potency score (higher = more potent),C3orf22,-1.65
TATAAGTTCTCTGAACTTCAGT,sensor-assay potency score (higher = more potent),C3orf33,-0.164
ACATCGTCTGTGAGCACCGCAG,sensor-assay potency score (higher = more potent),C2orf82,-1.82
TTGGCACCAACCTCTTCTGCAG,sensor-assay potency score (higher = more potent),C3orf22,-0.633
TAAATTTTGATGTCAGTCGAAT,sensor-assay potency score (higher = more potent),C3orf33,-0.673
TAACTTTCTTTTTTCAAGCTGA,sensor-assay potency score (higher = more potent),C3orf33,-0.0803
TCTCAGCGCGACGACCACGAGC,sensor-assay potency score (higher = more potent),C2orf82,-1.5
TTGAATTTTTCTAAGTAACTTT,sensor-assay potency score (higher = more potent),C3orf33,-0.235
TCTGTCAGCCACGACAACCTGT,sensor-assay potency score (higher = more potent),C3orf22,-0.668
TCGTCTGTGAGCACCGCAGGGG,sensor-assay potency score (higher = more potent),C2orf82,-0.778
TTACTCTGGTGAGACTTCTTGC,sensor-assay potency score (higher = more potent),C3orf22,-0.146
TTAACAAGAACAGTTTTGCCAA,sensor-assay potency score (higher = more potent),C3orf33,-0.169
TTTATTAGCTTGGTGTAGCTTT,sensor-assay potency score (higher = more potent),C3orf22,0.257
TTCTTGGCAAAATTCTCCTGGG,sensor-assay potency score (higher = more potent),C3orf22,-0.771
AACACTTGCTGAATAAATGAGT,sensor-assay potency score (higher = more potent),C5orf56,-0.962
TTAACTCACTTACAAGAGCTTA,sensor-assay potency score (higher = more potent),C5AR1,-0.512
TAAACACCAGCAGAAAGCGGTC,sensor-assay potency score (higher = more potent),C5AR1,-1.02
TTAACTAAGTCTAAAAGCCTAG,sensor-assay potency score (higher = more potent),C5orf51,-0.498
TCCAATAGGCTACAAACTCTGG,sensor-assay potency score (higher = more potent),C5orf56,-1.19
TTATTCAGCAGCAGGAAGGTGG,sensor-assay potency score (higher = more potent),C5AR1,-0.586
TTCACTGCTGCATTGCTGCCAT,sensor-assay potency score (higher = more potent),C5orf56,-0.146
TATTAGTGACATAACATCTGTA,sensor-assay potency score (higher = more potent),C5orf51,0.937
TTCTTTCCAGAATCTTGGCTGT,sensor-assay potency score (higher = more potent),C5orf56,0.101
TTTGTCGTGGCTGTAGTCCACG,sensor-assay potency score (higher = more potent),C5AR1,-0.519
TTAACTGGATAGGACATCGATA,sensor-assay potency score (higher = more potent),C5orf51,-1.18
TTGATGACGAGGAAAAAGGAGA,sensor-assay potency score (higher = more potent),C5orf56,-0.938
TTTATCTTCATTACTCACTTGA,sensor-assay potency score (higher = more potent),C5orf51,1.06
TTCAGCAGCAGGAAGGTGGGTG,sensor-assay potency score (higher = more potent),C5AR1,0.301
TAATTGAGGAAAGTATACCAGC,sensor-assay potency score (higher = more potent),C6orf105,-0.629
TACTCCTCCCGGACCACCCGGT,sensor-assay potency score (higher = more potent),C5AR1,-0.108
TTATAAGCTGCATGAGAGCAGG,sensor-assay potency score (higher = more potent),C5orf56,-0.803
TAGAAGTTTTATCCACAGGGGT,sensor-assay potency score (higher = more potent),C5AR1,-0.173
AAAGGAGACATTTCTTTCCAGA,sensor-assay potency score (higher = more potent),C5orf56,-0.416
TAGAACATGATTACACAGGATG,sensor-assay potency score (higher = more potent),C5orf51,-0.681
TTGTTCACTGCTGCATTGCTGC,sensor-assay potency score (higher = more potent),C5orf56,-0.868
TTTGAAGATTCCCTTGGTGTGT,sensor-assay potency score (higher = more potent),C5orf56,-0.413
AATCTTGGCTGTAAGCAGCAGA,sensor-assay potency score (higher = more potent),C5orf56,-0.53
TTCAATATCAGAACTTCTGTAA,sensor-assay potency score (higher = more potent),C5orf51,0.18
TTTAGCTGTGTCTAGATCTTGG,sensor-assay potency score (higher = more potent),C5orf51,0.753
TTTCTTTCCAGAATCTTGGCTG,sensor-assay potency score (higher = more potent),C5orf56,0.311
ATAGTGTCCACTGTGGAGCGCG,sensor-assay potency score (higher = more potent),C5AR1,-0.598
TTTTAAGCGAGAATCTTTCTAC,sensor-assay potency score (higher = more potent),C5AR1,0.0632
TTGATGGATTTGAACATTCTTT,sensor-assay potency score (higher = more potent),C5orf51,-0.74
TTATTAGTGACATAACATCTGT,sensor-assay potency score (higher = more potent),C5orf51,-0.587
AAGTGTAACAAATCGTGAGCGT,sensor-assay potency score (higher = more potent),C5AR1,-0.136
TTGTATTCCATTCTTGTTCTTT,sensor-assay potency score (higher = more potent),C5orf51,-0.072
TTGAAGATTCCCTTGGTGTGTT,sensor-assay potency score (higher = more potent),C5orf56,0.717
TAAGGTAACACCATCCCACGAA,sensor-assay potency score (higher = more potent),C5AR1,0.399
AAAATCTTCATCTACTAGCTTG,sensor-assay potency score (higher = more potent),C5orf51,-0.0873
TTGAGTGTCTTGGTGGACCGCG,sensor-assay potency score (higher = more potent),C5AR1,0.0393
TTGAGGTCCAGGGTATCCTTGT,sensor-assay potency score (higher = more potent),C5AR1,-0.809
TATCTTAATGTAATACCGCTGT,sensor-assay potency score (higher = more potent),C5orf51,-0.406
TTAGAAGTTTTATCCACAGGGG,sensor-assay potency score (higher = more potent),C5AR1,-0.274
TTAAACACCAGCAGAAAGCGGT,sensor-assay potency score (higher = more potent),C5AR1,-0.159
TTTATCCACATTGTCAAGCATA,sensor-assay potency score (higher = more potent),C6orf58,-1.01
TTGTCTTTGCTTGAAGTTCTGA,sensor-assay potency score (higher = more potent),C9orf93,0.0324
AAATGCACAGGACCAGGCCGGG,sensor-assay potency score (higher = more potent),C9orf37,-1.34
TTGAATGGTCTCGTGATCCTAT,sensor-assay potency score (higher = more potent),C9orf93,0.611
TTGACATCCACATCTATGTGTG,sensor-assay potency score (higher = more potent),C9orf72,-0.37
TTAATCTATCAACACACACTCT,sensor-assay potency score (higher = more potent),C9orf72,-0.521
TTACCTTATCTATAAAATGCAC,sensor-assay potency score (higher = more potent),C9orf37,-0.752
TAAACAACGCAACTGCTCCTTT,sensor-assay potency score (higher = more potent),C9orf93,0.206
TTCTGTGGAACAGCATTTCTCA,sensor-assay potency score (higher = more potent),C9orf37,-0.352
